Assay results published in the supplement of paper PMC10849652.
The full data set covers some 7,900 targets. This sample favours those with a hit. About 0.6% of all pairs of compound and target were hits. Values without a mark were called inactive.

Assays:
Experiment in all cases: log2 fold change, soluble protein after heating vs DMSO (PISA); higher = thermal stabilisation; K562 cells, 10 uM, 30 min; active = over 0.2 and 3.5 SD of the protein, either way, in both replicates (recomputed)
ZEB2 = ZEB2 (UniProt O60315)
Procedure, shortened: (§1)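 K562 cells at 2×10^6 cells/mL were exposed to 10 μM compound for 30 min, then aliquots were heated for 3 min across 48°C-58°C, pooled, and extracted in PBS containing 0.5% NP-40 at 4°C. The supernatant after 21,000xg for 90 min was taken as soluble protein and measured by TMTpro 16plex LC-MS/MS with channel sums equalised. Thermal stability is reported relative to control samples, with values from duplicates. Fold changes are given on a log2 scale.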

ZER1 = ZER1 (UniProt Q7Z7L7)
Procedure, shortened: as §1

ZFAND5 = ZFAND5 (UniProt O76080)
Procedure, shortened: as §1

ZFAND6 = ZFAND6 (UniProt Q6FIF0)
Procedure, shortened: as §1

ZFP91 = ZFP91 (UniProt Q96JP5)
Procedure, shortened: as §1

ZFPL1 = ZFPL1 (UniProt O95159)
Procedure, shortened: as §1

ZMAT2 = ZMAT2 (UniProt Q96NC0)
Procedure, shortened: as §1

ZMYM1 = ZMYM1 (UniProt Q5SVZ6)
Procedure, shortened: as §1

ZMYM3 = ZMYM3 (UniProt Q14202)
Procedure, shortened: as §1

ZNF143 = ZNF143 (UniProt P52747)
Procedure, shortened: as §1

ZNF217 = ZNF217 (UniProt O75362)
Procedure, shortened: as §1

ZNF239 = ZNF239 (UniProt Q16600)
Procedure, shortened: as §1

ZNF277 = ZNF277 (UniProt Q9NRM2)
Procedure, shortened: as §1

ZNF511 isoform 1 = ZNF511 isoform 1 (UniProt Q8NB15)
Procedure, shortened: as §1

ZNF579 = ZNF579 (UniProt Q8NAF0)
Procedure, shortened: as §1

ZNF580 = ZNF580 (UniProt Q9UK33)
Procedure, shortened: as §1

ZNF609 = ZNF609 (UniProt O15014)
Procedure, shortened: as §1

ZNF622 = ZNF622 (UniProt Q969S3)
Procedure, shortened: as §1

ZRANB2 = ZRANB2 (UniProt O95218)
Procedure, shortened: as §1

ZNF512 = ZNF512 (UniProt Q96ME7)
Procedure, shortened: as §1

ZFPL1, sequence (O95159 whole entry, looked up): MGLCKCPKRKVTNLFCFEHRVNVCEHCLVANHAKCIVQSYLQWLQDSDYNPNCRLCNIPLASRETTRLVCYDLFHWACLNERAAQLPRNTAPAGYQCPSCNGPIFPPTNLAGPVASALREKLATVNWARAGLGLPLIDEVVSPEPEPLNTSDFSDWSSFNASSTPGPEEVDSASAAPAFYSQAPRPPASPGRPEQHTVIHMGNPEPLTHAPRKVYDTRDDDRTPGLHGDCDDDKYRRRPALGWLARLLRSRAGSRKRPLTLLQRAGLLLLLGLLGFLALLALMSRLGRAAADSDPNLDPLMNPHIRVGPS
ZFAND6, sequence (Q6FIF0 whole entry, looked up): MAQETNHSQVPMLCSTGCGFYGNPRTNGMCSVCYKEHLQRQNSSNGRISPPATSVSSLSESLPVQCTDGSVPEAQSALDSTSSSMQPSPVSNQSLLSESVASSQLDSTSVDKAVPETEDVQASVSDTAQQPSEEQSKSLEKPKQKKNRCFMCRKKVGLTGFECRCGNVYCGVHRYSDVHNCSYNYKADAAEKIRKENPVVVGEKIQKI
ZNF143, sequence (P52747 whole entry, looked up): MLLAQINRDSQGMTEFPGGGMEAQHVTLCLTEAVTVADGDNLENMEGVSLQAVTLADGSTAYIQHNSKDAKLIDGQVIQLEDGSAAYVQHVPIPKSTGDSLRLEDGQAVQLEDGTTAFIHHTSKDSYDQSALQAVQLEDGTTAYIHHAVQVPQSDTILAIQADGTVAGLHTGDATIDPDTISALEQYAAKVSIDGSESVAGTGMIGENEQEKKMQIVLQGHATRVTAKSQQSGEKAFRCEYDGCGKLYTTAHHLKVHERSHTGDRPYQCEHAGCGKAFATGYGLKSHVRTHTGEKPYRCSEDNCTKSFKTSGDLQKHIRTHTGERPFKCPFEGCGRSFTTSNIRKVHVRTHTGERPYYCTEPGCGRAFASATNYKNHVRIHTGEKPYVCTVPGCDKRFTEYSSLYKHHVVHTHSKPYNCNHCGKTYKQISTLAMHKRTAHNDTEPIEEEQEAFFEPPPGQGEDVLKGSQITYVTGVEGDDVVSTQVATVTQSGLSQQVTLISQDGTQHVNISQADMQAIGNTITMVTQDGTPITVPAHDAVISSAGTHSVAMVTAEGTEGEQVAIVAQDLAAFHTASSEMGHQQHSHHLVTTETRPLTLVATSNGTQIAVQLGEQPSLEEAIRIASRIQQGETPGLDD
ZNF579, sequence (Q8NAF0 whole entry, looked up): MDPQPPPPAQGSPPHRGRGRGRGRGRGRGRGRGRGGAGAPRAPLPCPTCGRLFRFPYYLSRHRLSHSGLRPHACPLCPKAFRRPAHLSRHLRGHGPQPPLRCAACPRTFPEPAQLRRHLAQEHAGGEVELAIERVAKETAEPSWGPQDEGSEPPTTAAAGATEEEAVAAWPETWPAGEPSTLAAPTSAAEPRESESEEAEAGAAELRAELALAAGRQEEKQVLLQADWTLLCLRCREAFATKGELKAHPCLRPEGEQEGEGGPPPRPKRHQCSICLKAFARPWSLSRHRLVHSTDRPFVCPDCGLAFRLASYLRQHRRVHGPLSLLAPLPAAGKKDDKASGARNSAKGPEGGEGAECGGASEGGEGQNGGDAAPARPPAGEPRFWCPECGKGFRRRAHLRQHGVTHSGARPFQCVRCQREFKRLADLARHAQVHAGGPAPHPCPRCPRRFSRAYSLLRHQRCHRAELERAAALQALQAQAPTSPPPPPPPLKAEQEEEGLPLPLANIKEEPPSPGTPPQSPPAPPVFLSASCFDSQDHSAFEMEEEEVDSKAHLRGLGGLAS
ZFAND5, sequence (O76080 whole entry, looked up): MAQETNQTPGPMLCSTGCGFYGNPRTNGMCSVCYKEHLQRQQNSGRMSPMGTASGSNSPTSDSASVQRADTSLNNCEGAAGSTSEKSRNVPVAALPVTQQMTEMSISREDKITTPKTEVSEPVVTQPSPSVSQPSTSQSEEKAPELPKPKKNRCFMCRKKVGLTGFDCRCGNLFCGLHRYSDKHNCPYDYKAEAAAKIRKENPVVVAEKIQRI
ZFP91, sequence (Q96JP5 whole entry, looked up): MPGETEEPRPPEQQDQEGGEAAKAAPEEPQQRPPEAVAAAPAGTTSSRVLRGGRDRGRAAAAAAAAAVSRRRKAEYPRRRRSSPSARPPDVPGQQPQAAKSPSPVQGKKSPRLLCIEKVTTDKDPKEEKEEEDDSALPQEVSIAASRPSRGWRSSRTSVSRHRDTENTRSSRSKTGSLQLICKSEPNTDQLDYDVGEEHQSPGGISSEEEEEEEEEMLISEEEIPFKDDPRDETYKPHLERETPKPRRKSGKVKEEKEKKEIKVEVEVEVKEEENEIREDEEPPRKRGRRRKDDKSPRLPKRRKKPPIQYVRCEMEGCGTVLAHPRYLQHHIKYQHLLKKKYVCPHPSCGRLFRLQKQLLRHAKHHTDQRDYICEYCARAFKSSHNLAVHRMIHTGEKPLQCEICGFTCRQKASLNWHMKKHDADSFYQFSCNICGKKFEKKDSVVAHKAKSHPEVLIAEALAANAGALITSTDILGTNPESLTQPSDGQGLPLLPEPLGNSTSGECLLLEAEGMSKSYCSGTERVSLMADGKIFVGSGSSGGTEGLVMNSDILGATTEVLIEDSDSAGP
ZNF622, sequence (Q969S3 whole entry, looked up): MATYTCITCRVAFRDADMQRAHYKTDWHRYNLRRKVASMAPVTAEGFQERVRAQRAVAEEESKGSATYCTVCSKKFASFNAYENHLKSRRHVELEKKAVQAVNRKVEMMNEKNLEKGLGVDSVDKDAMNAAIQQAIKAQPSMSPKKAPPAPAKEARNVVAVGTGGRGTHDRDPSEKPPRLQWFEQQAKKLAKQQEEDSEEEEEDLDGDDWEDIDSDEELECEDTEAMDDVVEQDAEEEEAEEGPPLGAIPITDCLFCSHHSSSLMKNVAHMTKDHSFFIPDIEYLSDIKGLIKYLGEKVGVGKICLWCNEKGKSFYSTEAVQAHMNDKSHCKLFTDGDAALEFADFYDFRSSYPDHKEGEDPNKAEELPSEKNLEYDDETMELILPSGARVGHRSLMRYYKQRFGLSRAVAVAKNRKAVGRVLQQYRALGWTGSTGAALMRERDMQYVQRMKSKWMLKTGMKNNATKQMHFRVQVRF
ZMAT2, sequence (Q96NC0 whole entry, looked up): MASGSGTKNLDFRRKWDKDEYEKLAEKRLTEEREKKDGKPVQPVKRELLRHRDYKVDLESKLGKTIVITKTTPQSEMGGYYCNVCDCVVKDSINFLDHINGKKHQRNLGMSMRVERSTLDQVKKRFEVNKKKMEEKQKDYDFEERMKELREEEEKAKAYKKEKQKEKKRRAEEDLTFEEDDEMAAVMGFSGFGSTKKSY
ZMYM3, sequence (Q14202 whole entry, looked up): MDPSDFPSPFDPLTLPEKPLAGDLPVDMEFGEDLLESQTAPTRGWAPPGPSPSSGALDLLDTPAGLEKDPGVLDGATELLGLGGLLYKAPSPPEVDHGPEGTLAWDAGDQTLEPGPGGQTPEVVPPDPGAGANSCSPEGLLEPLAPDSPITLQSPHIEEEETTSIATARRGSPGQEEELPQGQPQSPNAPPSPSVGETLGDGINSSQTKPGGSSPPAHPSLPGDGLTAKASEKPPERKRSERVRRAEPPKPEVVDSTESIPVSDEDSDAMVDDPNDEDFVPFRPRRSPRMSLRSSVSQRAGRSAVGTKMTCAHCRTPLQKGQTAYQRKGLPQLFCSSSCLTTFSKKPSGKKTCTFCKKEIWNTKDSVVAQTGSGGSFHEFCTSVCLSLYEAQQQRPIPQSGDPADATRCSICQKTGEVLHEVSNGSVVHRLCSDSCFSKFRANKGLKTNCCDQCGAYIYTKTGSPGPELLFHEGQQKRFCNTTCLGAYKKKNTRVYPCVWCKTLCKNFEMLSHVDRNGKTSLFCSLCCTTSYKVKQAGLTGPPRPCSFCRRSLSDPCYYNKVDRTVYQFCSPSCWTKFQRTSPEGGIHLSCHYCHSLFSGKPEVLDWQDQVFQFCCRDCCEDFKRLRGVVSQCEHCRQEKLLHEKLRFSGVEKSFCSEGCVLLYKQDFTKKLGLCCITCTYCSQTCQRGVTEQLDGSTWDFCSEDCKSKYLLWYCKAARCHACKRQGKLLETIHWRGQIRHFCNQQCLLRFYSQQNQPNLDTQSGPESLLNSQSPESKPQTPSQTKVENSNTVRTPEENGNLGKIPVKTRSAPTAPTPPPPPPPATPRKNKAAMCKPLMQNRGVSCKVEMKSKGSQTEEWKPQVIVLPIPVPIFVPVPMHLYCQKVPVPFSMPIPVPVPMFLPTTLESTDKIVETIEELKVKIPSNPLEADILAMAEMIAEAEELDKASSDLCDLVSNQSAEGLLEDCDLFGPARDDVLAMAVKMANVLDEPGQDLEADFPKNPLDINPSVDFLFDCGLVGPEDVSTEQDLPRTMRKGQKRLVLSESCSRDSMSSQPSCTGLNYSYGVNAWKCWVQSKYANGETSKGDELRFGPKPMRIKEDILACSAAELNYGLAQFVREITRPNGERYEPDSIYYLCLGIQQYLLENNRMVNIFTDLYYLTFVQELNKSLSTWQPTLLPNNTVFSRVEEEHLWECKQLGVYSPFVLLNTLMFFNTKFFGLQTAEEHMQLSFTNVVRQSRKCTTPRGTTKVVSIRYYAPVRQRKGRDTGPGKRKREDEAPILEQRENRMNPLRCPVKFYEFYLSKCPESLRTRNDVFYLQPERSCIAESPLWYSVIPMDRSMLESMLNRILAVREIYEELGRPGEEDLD
ZRANB2, sequence (O95218 whole entry, looked up): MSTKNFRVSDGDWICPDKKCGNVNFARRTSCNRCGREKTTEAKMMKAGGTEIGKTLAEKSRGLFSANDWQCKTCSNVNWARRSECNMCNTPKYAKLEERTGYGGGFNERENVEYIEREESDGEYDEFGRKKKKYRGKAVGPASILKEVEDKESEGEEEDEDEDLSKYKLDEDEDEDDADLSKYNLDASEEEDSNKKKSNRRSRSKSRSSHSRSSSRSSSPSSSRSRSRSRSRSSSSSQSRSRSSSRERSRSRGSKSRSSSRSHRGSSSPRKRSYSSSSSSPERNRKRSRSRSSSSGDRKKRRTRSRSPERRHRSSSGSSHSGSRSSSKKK

SMILES | log2 fold change (ZEB2) | log2 fold change (ZER1) | log2 fold change (ZFAND5) | log2 fold change (ZFAND6) | log2 fold change (ZFP91) | log2 fold change (ZFPL1) | log2 fold change (ZMAT2) | log2 fold change (ZMYM1) | log2 fold change (ZMYM3) | log2 fold change (ZNF143) | log2 fold change (ZNF217) | log2 fold change (ZNF239) | log2 fold change (ZNF277) | log2 fold change (ZNF511 isoform 1) | log2 fold change (ZNF579) | log2 fold change (ZNF580) | log2 fold change (ZNF609) | log2 fold change (ZNF622) | log2 fold change (ZRANB2) | log2 fold change (ZNF512)
COc1cc2nc(-c3cc(F)ccc3O)nc(N[C@@H]3CNC[C@H]3C(C)(C)O)c2cc1OC | -0.018 | 0.048 | 0 | 0.017 | -0.095 | 0.099 | -0.028 | 0.004 | -0.045 | -0.19 | -0.026 | 0.024 | 0.268 | -0.013 | 0.042 | 0.093 | 0.205 | 0.028 | -0.006 | –
COc1cc2ncnc(Nc3ccc(F)c(Cl)c3)c2cc1OCCCN1CCOCC1 [gefitinib] | -0.086 | -0.031 | -0.006 | -0.005 | 0.02 | 0.065 | -0.021 | 0.014 | 0.034 | -0.098 | 0.001 | -0.267 | -0.053 | -0.192 | 0.111 | – | -0.069 | 0 | 0.034 | -0.02
O=C(O)c1ccc2c(c1)nc(Nc1cccc(Cl)c1)c1ccncc12 [silmitasertib] | -0.001 | 0.028 | -0.03 | -0.018 | 0.086 | 0.003 | 0.028 | 0.255 | -0.012 | 0.023 | -0.073 | 0.29 | 0.105 | 0.076 | -0.016 | – | 0.02 | -0.058 | 0.018 | 0.234
CN(C)CC(=O)Nc1ccc2[nH]c(=O)c3ccccc3c2c1 | -0.124 | -0.099 | -0.119 | -0.052 | -0.074 | 0 | -0.018 | -0.046 | -0.067 | -0.025 | 0.06 | -0.1 | -0.003 | 0.068 | -0.026 | 0.046 | 0.047 | -0.024 | -0.048 | –
COC(=O)[C@H](CCSC)NC(=O)c1ccc(NC[C@@H](N)CS)cc1-c1ccccc1 | -0.382 | 0.035 | 0.1 | 0.061 | 0.064 | -0.007 | 0.019 | 0.026 | 0.035 | 0.013 | -0.067 | 0.002 | -0.047 | -0.201 | -0.012 | -0.082 | 0.019 | 0.005 | 0.05 | –
CCCc1cc(C)[nH]c(=O)c1CNC(=O)c1cc(-c2ccnc(N3CCN(C)CC3)c2)cc2c1cnn2C(C)C | -0.067 | -0.125 | -0.038 | -0.051 | 0.074 | -0.05 | -0.044 | -0.017 | 0.067 | -0.006 | 0.003 | -0.662 (active) | 0.154 | 0.08 | 0.058 | – | -0.003 | -0.01 | 0.028 | 0.363
COc1cc(Nc2ncc3c(n2)-c2ccc(Cl)cc2C(c2c(F)cccc2OC)=NC3)ccc1C(=O)O [alisertib] | 0.103 | -0.006 | -0.057 | -0.079 | -0.013 | 0.014 | -0.045 | -0.021 | 0.057 | -0.05 | -0.092 | -0.004 | 0.028 | 1.14 | -0.082 | – | -0.021 | -0.028 | -0.058 | -0.286
FC(F)(F)c1ccc(/C=C/c2nc(COc3ccc(CCCCn4ccnn4)cc3)co2)cc1 [mubritinib] | -0.114 | 0.044 | 0.099 | 0.017 | -0.076 | -0.007 | 0.049 | -0.081 | -0.072 | 0.094 | 0.08 | -0.483 | 0.192 | -0.06 | 0.031 | – | 0.019 | 0.004 | -0.02 | -0.122
CCCS(=O)(=O)Nc1ccc(F)c(C(=O)c2c[nH]c3ncc(Cl)cc23)c1F | 0.123 | -0.001 | -0.058 | 0.002 | -0.041 | 0.006 | -0.008 | -0.006 | 0.016 | 0.063 | 0.688 (active) | -0.02 | 0.028 | 0.014 | -0.085 | 0.069 | 0.036 | 0.023 | -0.02 | –
CCCCN(Cc1ccc(C(=O)NO)cc1)C(=O)Nc1ccccc1 [Nexturastat A] | 0.047 | 0.012 | 0.371 (active) | 0.027 | 0.079 | -0.064 | -0.011 | 0.059 | 0.07 | 0.19 | 0.006 | 0.441 | 0.276 | -0.074 | 0.004 | – | 0.475 (active) | -0.086 | -0.057 | -0.038
C[C@@H]1COCCN1c1cc(C2(S(C)(=O)=O)CC2)nc(-c2cccc3[nH]ccc23)n1 | 0.001 | 0.107 | 0.041 | 0.127 | -0.124 | -0.056 | -0.022 | 0.029 | -0.058 | -0.018 | -0.099 | -0.065 | -0.566 | 0.105 | -0.114 | – | -0.064 | 0.067 | 0.001 | 0.007
Cc1ccc(Sc2cncc3sc(C(N)=O)cc23)cc1 | -0.012 | -0.085 | -0.047 | -0.01 | -0.025 | 0.008 | 0.113 | 0.061 | -0.07 | -0.042 | -0.107 | 0.019 | -0.032 | 0.018 | -0.07 | 0.16 | -0.045 | -0.022 | -0.04 | –
Cc1cn(-c2cc(NC(=O)c3ccc(C)c(Nc4nccc(-c5cccnc5)n4)c3)cc(C(F)(F)F)c2)cn1 [nilotinib] | 0.025 | 0.098 | 0.098 | 0.014 | 0.023 | -0.047 | 0.012 | -0.009 | 0.041 | -0.105 | -0.082 | -0.022 | -0.207 | -0.17 | 0.105 | – | 0.03 | 0.046 | 0.052 | -0.031
O=C1NC(=O)C(c2cnc3ccccn23)=C1c1cn2c3c(cc(F)cc13)CN(C(=O)N1CCCCC1)CC2 | 0.116 | -0.198 | -0.157 | -0.013 | 0.073 | -0.003 | 0.012 | 0.045 | 0.003 | -0.042 | -0.102 | 0.082 | 0.124 | -0.095 | 0.038 | – | -0.571 (active) | 0.043 | 0.12 | -0.023
NCC(=O)Nc1ccc(-n2nc(C(F)(F)F)cc2-c2ccc3c(ccc4ccccc43)c2)cc1 | -0.343 | 0.03 | 0.103 | 0.061 | 0.036 | 0.027 | 0.016 | 0.336 | 0.073 | -0.047 | -0.081 | -0.027 | -0.148 | -0.005 | 0.085 | -0.038 | -0.076 | -0.016 | 0.067 | –
